“And” between values parts separate entries of the source, which are not always exact repeats. Identical values can stand only once. The campaign covered roughly 5,500 compounds. About 2,000 (36%) were called active. Another 18% or so got no clear call; they are omitted. Rule as the data show it: active = normalized growth mostly below about 0.91 (no sharp cut-off); inconclusive = no clear call, values can overlap the other calls; inactive = mostly above about 0.92. The list shows a part of the results.
Test: chemical genetic growth profiling, strain panel (AID 1159580);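 also: tested at 20 µM; growth read once vehicle control cultures reached saturation at 30 °C; 1 = growth at the plate median or of vehicle wells; lower values mean less growth of the strain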
Settings: S. cerevisiae deletion strains, growth OD

Measured: normalized growth

CC(=O)OCC1=C(C(=O)O)N2C(=O)[C@@H](NC(=O)CCCC(N)C(=O)O)C2SC1 (some centres not stated)
inactive: locus YAL013W, strain DEP1, hits give low values 1.02 | locus YAL021C, strain ccr4, hits give low values 1.01 | locus YAL026C, strain drs2, hits give low values 1.01 | locus YAL030W, strain snc1, hits give low values 0.998 | locus YBL061C, strain skt5, hits give low values 0.997 | locus YBR009C, strain hhf1, hits give low values 1.02 | locus YBR021W, strain FUR4, hits give low values 0.998 | locus YBR023C, strain chs3, hits give low values 0.987 | locus YBR171W, strain sec66, hits give low values 1 | locus YBR229C, strain ROT2, hits give low values 1 | locus YBR231C, strain swc5, hits give low values 0.992 | locus YBR279W, strain paf1, hits give low values 0.989 | locus YCL011C, strain gbp2, hits give low values 1 | locus YCL016C, strain dcc1, hits give low values 0.988 | locus YCL029C, strain bik1, hits give low values 1.02 | locus YCL061C, strain MRC1, hits give low values 0.997 | locus YCL069W, strain vba3, hits give low values 0.997 | locus YCR088W, strain abp1, hits give low values 0.998 | locus YDL005C, strain med2, hits give low values 0.992 | locus YDL035C, strain GPR1, hits give low values 1.03 | locus YDL040C, strain nat1, hits give low values 0.99 | locus YDL074C, strain BRE1, hits give low values 1 | locus YDL101C, strain DUN1, hits give low values 1.01 | locus YDL134C, strain PPH21, hits give low values 1.01 | locus YDL185W, strain tfp1, hits give low values 1 | locus YDL192W, strain arf1, hits give low values 1.01 | locus YDR001C, strain nth1, hits give low values 0.99 | locus YDR069C, strain doa4, hits give low values 1.01 | locus YDR101C, strain arx1, hits give low values 1 | locus YDR137W, strain rgp1, hits give low values 0.985 | locus YDR150W, strain NUM1, hits give low values 1.02 | locus YDR159W, strain sac3, hits give low values 1.01 | locus YDR162C, strain NBP2, hits give low values 1.02 | locus YDR195W, strain ref2 0.963 | locus YDR297W, strain sur2, hits give low values 0.999 | locus YDR318W, strain mcm21, hits give low values 1.05 | locus YDR334W, strain swr1, hits give low values 0.996 | locus YDR335W, strain msn5, hits give low values 0.992 | locus YDR388W, hits give low values 0.986 | locus YDR392W, strain spt3, hits give low values 0.942 | locus YDR502C, strain sam2, hits give low values 1.04 | locus YEL003W, strain gim4, hits give low values 0.994 | locus YEL037C, strain rad23, hits give low values 0.99 | locus YEL061C, strain CIN8 (second series), hits give low values 0.991 | locus YEL061C, strain CIN8, hits give low values 1.01 | locus YER015W, strain faa2, hits give low values 0.993 | locus YER016W, strain bim1, hits give low values 0.999 | locus YER110C, hits give low values 0.994 | locus YER111C, strain swi4, hits give low values 0.995 | locus YER155C, strain BEM2 (second series), hits give low values 1 | locus YER155C, strain BEM2, hits give low values 1 | locus YER167W, strain BCK2, hits give low values 1.03 | locus YFR010W, strain ubp6, hits give low values 1.01 | locus YGL078C, strain dbp3, hits give low values 1.01 | locus YGL086W, strain mad1, hits give low values 1.04 | locus YGL167C, strain pmr1, hits give low values 0.992 | locus YGL173C, strain kem1, hits give low values 1.01 | locus YGL227W, strain vid30, hits give low values 0.994 | locus YGL240W, strain doc1, hits give low values 0.998 | locus YGL248W, strain PDE1, hits give low values 1 | locus YGL253W, strain hxk2, hits give low values 0.982 | locus YGR078C, strain PAC10, hits give low values 1.01 | locus YGR135W, strain pre9, hits give low values 1.06 | locus YGR229C, strain SMI1, hits give low values 1.01 | locus YGR252W, strain gcn5, hits give low values 1.04 | locus YHR013C, strain ard1, hits give low values 1.09 | locus YHR027C, strain rpn1, hits give low values 0.99 | locus YHR030C, strain SLT2, hits give low values 1.01 and 0.982 | locus YHR079C, strain IRE1 (second series), hits give low values 0.999 | locus YHR079C, strain IRE1, hits give low values 0.988 | locus YHR094C, strain hxt1, hits give low values 0.991 | locus YHR129C, strain ARP1, hits give low values 1 | locus YHR142W, strain chs7, hits give low values 0.994 | locus YHR200W, strain rpn10, hits give low values 1.02 | locus YIL066C, strain RNR3, hits give low values 1.04 | locus YIL073C, strain SPO22, hits give low values 1.25 | locus YIL125W, strain kgd1, hits give low values 1 | locus YIR030C, strain dcg1, hits give low values 1 | locus YJL092W, strain hpr5, hits give low values 0.993 | locus YJL095W, strain BCK1 (second series), hits give low values 0.99 | locus YJL095W, strain BCK1, hits give low values 1.01 | locus YJL115W, strain asf1, hits give low values 0.985 | locus YJL129C, strain trk1, hits give low values 1 | locus YJL134W, strain LCB3, hits give low values 1 | locus YJL154C, strain vps35, hits give low values 0.986 | locus YJL164C, strain tpk1, hits give low values 1.01 | locus YJL166W, strain qcr8, hits give low values 0.989 | locus YJL168C, strain set2, hits give low values 0.996 | locus YJL187C, strain SWE1 (second series), hits give low values 1.03 | locus YJL187C, strain SWE1, hits give low values 0.994 | locus YJR043C, strain POL32, hits give low values 1.01 | locus YJR066W, strain TOR1, hits give low values 0.942

Reference: PubChem BioAssay AID1159580 (chemical genetic matrix, 2015)
